Screening data: PubChem, National Center for Advancing Translational Sciences (NCATS)
p53 reactivator = qHTS assay for re-activators of p53 using a Luc reporter; H1299 p53-A138V BP100-luciferase reporter, luminescence, 24 h; Potency, µM (top dose mostly 92.2 µM), hits mostly activators; actives 0.063% (n = 320,000); AID 504706, 2011; also: nearly all actives have a fitted effect of over 45% in size
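H1299 (p53-null), stable ts p53-A138V + BP100-Luc; 1000 cells/well, Opti-MEM/10% FBS; cpd 4 pt, 1:5; 24 h, 37 deg C, 5% CO2; detection reagent 10 min RT; luminescence.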
RORg inh = qHTS for inhibitors of ROR gamma transcriptional activity. Nuclear receptor ROR-gamma (Mus musculus), P51450. Drosophila S2 Gal4-RORgamma UAS-luciferase reporter, 20 h. Potency, µM (doses to about 53.6 µM), most hits filed as inhibitors. actives 5.4% (n = 310,000); also: nearly all actives have a fitted effect of over 60% in size
Target sequence (P51450 whole entry, looked up, the tested form may be a part): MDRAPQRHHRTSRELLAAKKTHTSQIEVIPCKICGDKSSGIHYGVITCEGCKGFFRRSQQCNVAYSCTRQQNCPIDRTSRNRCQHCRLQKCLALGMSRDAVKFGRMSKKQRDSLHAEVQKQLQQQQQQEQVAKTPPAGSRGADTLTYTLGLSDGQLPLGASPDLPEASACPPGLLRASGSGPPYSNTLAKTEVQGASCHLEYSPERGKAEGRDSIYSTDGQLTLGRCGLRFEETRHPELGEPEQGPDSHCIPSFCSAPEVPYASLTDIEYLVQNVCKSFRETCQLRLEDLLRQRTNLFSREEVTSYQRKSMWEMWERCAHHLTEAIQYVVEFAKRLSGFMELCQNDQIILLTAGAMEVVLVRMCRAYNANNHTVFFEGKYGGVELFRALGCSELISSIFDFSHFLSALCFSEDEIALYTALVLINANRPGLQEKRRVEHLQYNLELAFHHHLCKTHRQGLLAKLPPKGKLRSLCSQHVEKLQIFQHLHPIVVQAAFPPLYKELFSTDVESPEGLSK
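Using a luciferase readout, inhibitors were identified by reduced reporter activity in Drosophila cells coexpressing a copper-inducible Gal4–ROR gamma fusion and UAS-driven Photinus luciferase, incubated 20 hr after 700 uM copper sulfate.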
Giardia killer = Small Molecules that selectively kill Giardia lamblia: qHTS. Giardia lamblia trophozoite viability. actives 0.15% (n = 340,000). activity change, % at 7.66 µM, hits read low; in the data active = activity change below about -80%; inconclusive = between about -30% and that limit;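 also: parasites exposed to compound for two days anaerobically before the ATP read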
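Giardia trophozoites, 100 cells per well, were exposed to compounds for 48 hrs at 37 deg C under anaerobic conditions; viability was then read as ATP content by bioluminescence after 15-30 min at room temperature.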
Gal4-VP16 FLuc = VP16 counterscreen qHTS for inhibitors of ROR gamma transcriptional activity; Drosophila S2 Gal4-VP16 UAS-luciferase, luminescence, 20 h; Potency, µM (doses to about 53.6 µM), most hits filed as inhibitors; actives 3.5% (n = 310,000); AID 2546, 2010;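 also: Gal4-VP16 expression switched on by copper sulfate through the metallothionein promoter; nearly all actives have a fitted effect of over 50% in size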
ELG1 repair inh = qHTS screen for small molecules that inhibit ELG1-dependent DNA repair in human embryonic kidney (HEK293T) cells expressing luciferase-tagged ELG1; HEK293T ELG1-luciferase reporter, luminescence, 16 h; DNA damage induced by 5-fluorouridine; Potency, µM (series often up to 46.1 µM), usual class: inhibitors; actives 2.3% (n = 330,000); also: nearly all actives have a fitted effect of over 55% in size
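Luminescence from the luciferase reporter, measured 30 min after ONE-Glo reagent at room temperature, was the read-out. Beforehand, 2,000 cells per well were exposed for 16 hr at 37 °C to 5-fluorouridine together with compound or vehicle.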
BRCA1 expr up = qHTS Assay to Identify Small Molecule Activators of BRCA1 Expression. Potency, µM (titrated, usually from 46.1 µM), most hits filed as activators. actives 1.1% (n = 380,000). MCF7-BRCA1-FFLuc reporter, luminescence, 48 h; response scale: scaled: vehicle 0%, 10 µM genistein 100%; also: nearly all actives have a fitted effect of over 80% in size
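48 h compound treatment of MCF7-BRCA1-FFLuc cells (phenol-red free MEM, 37 °C), then 15 min with luciferase substrate and luminescence imaging.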
Of the large screens only hits and unclear results are named; the others gave an inactive call; ! = a repeat was not active. Only some compounds are listed: those with a hit (about 7.6% of all), similar ones and a draw of the others. Unless noted, calls follow the shape of the dose curve; as a rule, active = well fitted curve in the direction sought with a large enough effect; inconclusive = small, poorly fitted or top-dose-only effect, or another doubt; inactive = no such curve, though single readings can be large; an effect the other way counts as inactive or inconclusive.

Cc1cccc(-n2nc(C(=O)Nc3ccccc3)n3c(=O)cc(-c4ccccc4)nc23)c1	none
CCN(CCS(=O)(=O)c1ccc(Cl)cc1)C(=O)Nc1ccccc1	none
CCOc1ccccc1NC(=S)NC1CCCCC1	none
C/C(=N\NC(N)=S)C1C2C3CC4C5CC(C42)C1C53 (stereo not drawn)	RORg inh 1.1µM, Gal4-VP16 FLuc inconclusive, ELG1 repair inh inconclusive
O=c1c2ccccc2c2ccccc2c(=O)n1Cc1cccnc1	none
N#Cc1ccccc1OCC(O)CS(=O)(=O)c1ccccc1 (stereo not drawn)	none
CCOc1cc2[nH]c(=S)n(C(C)C)c(=O)c2cc1OCC	RORg inh 2µM, Gal4-VP16 FLuc 7.1µM, ELG1 repair inh inconclusive
COc1ccc(/C(C)=N/NC(=O)c2ccccc2OCc2ccccc2)c(OC)c1	ELG1 repair inh inconclusive
Cc1ccc2c(Cl)cc(Cl)c(OCC(=O)NCc3ccco3)c2n1	RORg inh 7.1µM, Gal4-VP16 FLuc 11µM (no result: Giardia killer, BRCA1 expr up)
COc1ccc(C(=O)c2sc(Nc3ccccc3)c(C(=O)Nc3ccc(OC)c(OC)c3)c2N)cc1	RORg inh inconclusive, ELG1 repair inh inconclusive
O=C(CCc1nnc(C2(c3ccc(Cl)cc3)CCC2)o1)NC1CC1	none
C[C@@H](C(=O)Nc1ccc2ccccc2c1)[C@H]1C[C@]1(C)[C@H](NC(=O)c1cccnc1)c1ccccc1	RORg inh inconclusive, Gal4-VP16 FLuc inconclusive, ELG1 repair inh 18.4µM
COc1ccc(OC)c(/C=N/NC(=O)CCN2CCN(C(c3ccccc3)c3ccccc3)CC2)c1	RORg inh 10µM, Gal4-VP16 FLuc inconclusive, ELG1 repair inh inconclusive
Cc1ccsc1/C=N/N=C/c1sccc1C	ELG1 repair inh inconclusive, BRCA1 expr up 2.2µM (no result: p53 reactivator)
CCn1c(SCC(=O)N2CCCC2=O)nnc1-c1cccs1	none (no result: RORg inh, Gal4-VP16 FLuc)
CCOC(=O)CN1C(c2ccccc2O)Nc2ccc(Br)cc2C1c1ccccc1 (stereo not drawn)	Gal4-VP16 FLuc 7.08µM
Cc1ccc(C)c(-n2c(C)cc(/C=N/NC(=O)c3c(C)nc4cc(C)ccn34)c2C)c1	RORg inh inconclusive, Gal4-VP16 FLuc 14µM, ELG1 repair inh 18µM
O=C(c1ccco1)N1CCN(c2ncnc3c2[nH]c2ccc(Br)cc23)CC1	Gal4-VP16 FLuc inconclusive, ELG1 repair inh 23µM
O=C(CC[C@H]1O[C@@H](n2cnc3c(NC(=O)c4ccccc4)ncnc32)[C@H](O)[C@@H]1O)NCC(c1ccccc1)c1ccccc1	none (no result: p53 reactivator, RORg inh, Giardia killer, Gal4-VP16 FLuc, ELG1 repair inh)
CNc1nc2[nH]c(=O)c3c(c2s1)OC(N)=C(C#N)C3c1ccccc1 (stereo not drawn)	none
O=C(NCc1ccccc1)Nc1cccn(Cc2ccccc2Cl)c1=O	RORg inh inconclusive, ELG1 repair inh inconclusive
COC(=O)C1=C(C)NC(C)=C(C(=O)OCC2CCCO2)C1c1ccc(Cl)c([N+](=O)[O-])c1 (stereo not drawn)	ELG1 repair inh 10.3µM (no result: Giardia killer, BRCA1 expr up)
Fc1cccc2sc(N3CCCCC3)nc12	p53 reactivator inconclusive, RORg inh inconclusive, Gal4-VP16 FLuc inconclusive, ELG1 repair inh inconclusive, BRCA1 expr up 13µM
CC1=C(C(=O)N2CCOCC2)C(c2cc(C)cs2)NC(=O)N1 (stereo not drawn)	none
COc1cc([N+](=O)[O-])ccc1NC(=O)Cc1ccccc1	none
O=C(N/N=C/c1coc2ccccc2c1=O)c1cn(-c2ccccc2)nc1-c1ccccc1	none
COc1cc(C(=S)N2CCOCC2)ccc1OC(=O)c1ccccc1	none (no result: p53 reactivator, RORg inh, Gal4-VP16 FLuc)
CC(C(=O)O)c1ccc2c(c1)Cc1cccnc1O2 (stereo not drawn)	none (no result: p53 reactivator, Giardia killer, ELG1 repair inh, BRCA1 expr up)
C=C1/C(=C\C=C2/CCC[C@]3(C)[C@@H]([C@H](C)CCCC(C)(C)O)CC[C@@H]23)C[C@@H](O)C[C@@H]1O	RORg inh 10µM!, Gal4-VP16 FLuc inconclusive (no result: p53 reactivator, Giardia killer, ELG1 repair inh, BRCA1 expr up)
CN(C)c1ccc(C(=O)Nc2nnc(C3=COCCO3)o2)cc1	RORg inh 1.6µM, Gal4-VP16 FLuc 2.8µM, ELG1 repair inh inconclusive
O=C1C2=CC[C@H]3C(=O)N(Cc4ccc5c(c4)OCO5)C(=O)[C@@H]3[C@@H]2[C@H](O)[C@@H]2O[C@H]12	RORg inh 4.5µM, Gal4-VP16 FLuc inconclusive (no result: p53 reactivator, Giardia killer, ELG1 repair inh, BRCA1 expr up)
COc1cccc(N=Nc2ccc3cccnc3c2O)c1	p53 reactivator 35µM, RORg inh 0.56µM, Gal4-VP16 FLuc 0.89µM, ELG1 repair inh 2.3µM
COc1ccccc1C(=O)NC(=O)OCCn1c(C)cnc1[N+](=O)[O-]	Giardia killer -82
COc1ccc(-c2csc(Nc3ccccc3)[n+]2CC(O)c2ccc([N+](=O)[O-])cc2)cc1 (stereo not drawn)	ELG1 repair inh 21µM
COc1cc(CN2CCN(Cc3ccc([N+](=O)[O-])cc3)CC2)c([N+](=O)[O-])cc1OC	ELG1 repair inh 18µM
CC(C)n1nnnc1SCC(=O)Nc1ccccc1F	none
Cc1ccc(S(=O)(=O)/N=C2\C=C(NS(=O)(=O)c3ccccc3)C(=O)c3ccccc32)cc1	none (no result: p53 reactivator, RORg inh, Gal4-VP16 FLuc, ELG1 repair inh)
Cc1cccc(OCCCc2c(C)n[nH]c2C)c1	RORg inh 11µM
COCCn1c(CN2CCN(c3ccc(F)cc3)CC2)nc2c1c(=O)n(C)c(=O)n2C	Gal4-VP16 FLuc inconclusive, ELG1 repair inh inconclusive (no result: Giardia killer, BRCA1 expr up)
N#CCSc1nnc(C2CCCCC2)n1Cc1ccccc1	none
O=C(CSc1nnc(-c2ccccc2O)o1)N1CCCCC1	ELG1 repair inh inconclusive
O=C(NCCN1CCCCCC1)C1CCC(CNS(=O)(=O)c2cccc3cccnc23)CC1 (stereo not drawn)	none
CC(=O)c1ccc(NC(=O)CC2Nc3cccc4cccc(c34)NC2=O)cc1 (stereo not drawn)	ELG1 repair inh 20.6µM
CCOc1ccc(Br)cc1C1C(C(=O)OC)=C(N)Oc2cc(N(C)C)ccc21 (stereo not drawn)	none
Cc1[nH]cnc1C(=O)N/N=C/c1ccc([N+](=O)[O-])s1	p53 reactivator inconclusive, Giardia killer inconclusive, Gal4-VP16 FLuc inconclusive, ELG1 repair inh inconclusive
O=C(COC(=O)C1CCN(c2ccc(C(F)(F)F)cn2)CC1)NCc1ccc(F)cc1	none (no result: RORg inh, Gal4-VP16 FLuc)
COc1ccc(S(=O)(=O)N2CCCCCC2)cc1C(=O)N1CCCCC1	RORg inh 1.4µM, Gal4-VP16 FLuc inconclusive
Cc1ccc(NC(=O)CCCN2C(=S)NC(C)(C)CC2C)cc1 (stereo not drawn)	p53 reactivator inconclusive, RORg inh 13µM, Gal4-VP16 FLuc inconclusive
Cc1ccc(/C=c2\s/c(=C(/C#N)C(=O)N3CCCC3)n(Cc3ccco3)c2=O)s1	RORg inh inconclusive, ELG1 repair inh 13µM
CC(=O)c1csc(-c2cccc(-c3nc4ccc(Cl)cn4c3NC3CCCCC3)c2)c1	ELG1 repair inh inconclusive (no result: RORg inh, Gal4-VP16 FLuc)
